HTT prom inh: inhibits huntingtin promoter activity | Potency, µM (top dose mostly 57.5 µM), without a hit: top-dose activity change, negative = inhibition, usual class: inhibitors | HEK293 HTT promoter firefly luciferase reporter, 24 h | 48,000 compounds, 0.93% hits; note: potency is the fitted concentration of half-maximal effect; nearly all actives have a fitted effect of over 50% in size
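HEK293 cells carrying firefly luciferase reporters were seeded at 2,500 per well in Opti-MEM and cultured for 24 h. They were then treated with compounds at up to 57.5 uM final for 24 h at 37 degrees C before Dual-Glo luminescence readout.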
HTT-AS promoter: activators of huntingtin-antisense promoter activity; HEK293 HTT-AS promoter firefly luciferase reporter, 24 h; response scale: percent change from vehicle, -100% = no light; Potency, µM (doses to about 57.5 µM), for inactives: top-dose activity change, positive = activation, usual class: activators; 48,000 compounds, 0.24% hits; note: potency is the fitted concentration of half-maximal effect; nearly all actives have a fitted effect of over 55% in size
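HEK293 luciferase promoter-reporter cells (2,500/well) plated 24 h, then compounds added at up to 57.5 uM final for 24 h at 37 °C. Firefly luminescence by Dual-Glo, normalized to vehicle (0%) and zero RLU (-100%).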
S16 F2sN tox: cytotoxicity in S16 Pmp22-F2sN Schwann cells. Potency, µM (titrated, usually from 57.5 µM), without a hit: at the highest dose activity change, negative = cytotoxicity, usual class: cytotoxic. 43,000 compounds, 0.48% hits. AID 1508642. S16 Pmp22-F2sN Schwann cells viability, CellTiter-Glo, 24 h; note: potency is the fitted concentration of half-maximal effect; % is set by controls: 0 for no effect and ±100 for the full control effect; nearly all actives have a fitted effect of over 65% in size
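Rat S16 Schwann reporter line, 24 h treatment with library compounds delivered at 23 nL per well. Cell viability by CellTiter-Glo luminescence.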
mTORC1 inh: inhibitors of mTORC1 signaling in Tsc2-/- p53-/- MEF cells | Tsc2-/- p53-/- MEF, phospho-rpS6 immunofluorescence/PI, 24 h | Potency, µM (highest dose often 38.3 µM), without a hit: at the highest dose activity change, negative = inhibition, most hits filed as inhibitors | 44,000 compounds, 0.78% hits;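 note: potency is the fitted concentration of half-maximal effect; plate controls were DMSO for no effect and rapamycin for full effect; nearly all actives have a fitted effect of over 50% in size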
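Plate MEFs (Tsc2-/-, p53-/-, empty vector) in DMEM/10% FBS; after 24 h add compound, incubate 24 h at 37 degree Celsius; fix in PFA/TX-100, block, stain phospho-rpS6 and 10 uM PI; scan at 488 nm; report % positive cells.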
PMP22 txn prim: PMP22 gene transcription modulation | S16 Pmp22-F2sN Schwann cells (luciferase reporters placed in the Pmp22 gene), FLuc/NLuc coincidence luminescence, 24 h | Potency, µM (series often up to 57.5 µM), without a hit: at the top dose activity change, negative = inhibition, usual class: inhibitors | 43,000 compounds, 2% hits | AID 1508649; active = clear falling dose curves in both reporters; inconclusive = both reporters move, but less clearly or upward; inactive = either reporter flat; the % is the NLuc reporter signal; note: potency is the fitted concentration of half-maximal effect; % is set by controls: 0 for no effect and ±100 for the full control effect
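Transcriptional readout in edited S16(c9) cells: two luciferases reported from the Pmp22 locus, measured in turn after 24 h compound incubation.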
NLuc sat counter: NanoLuc enzyme inhibition artifact for PMP22 screen. shares compounds with PMP22 txn prim. Secreted NLuc enzyme (filtered S16 cell medium), Nano-Glo luminescence. Potency, µM (highest dose often 57.5 µM), for inactives: at the top dose activity change, negative = inhibition, usual class: inhibitors. 690 compounds, 4% hits; note: potency is the fitted concentration of half-maximal effect; % is set by controls: 0 for no effect and ±100 for the full control effect
NLuc Km ctr: counter-screen for PMP22 expression modulators: NanoLuc inhibition at Km | secreted NLuc enzyme, coelenterazine luminescence, Km conditions | 690 compounds, 5% hits | Potency, µM (top dose mostly 57.5 µM), without a hit: at the top dose activity change, negative = inhibition, actives largely listed as inhibitors | shares compounds with PMP22 txn prim; note: potency is the fitted concentration of half-maximal effect; % is set by controls: 0 for no effect and ±100 for the full control effect
FLuc ctr PMP22: firefly luciferase enzyme inhibition artifact for PMP22 screen; shares compounds with PMP22 txn prim; purified P. pyralis FLuc, luminescence, 10 min; Potency, µM (top dose mostly 57.5 µM), for inactives: at the highest dose activity, negative = inhibition, actives largely listed as inhibitors; 690 tested, under 10 active; note: % of control where 0% means no effect
Target sequence (P08659 whole entry, looked up): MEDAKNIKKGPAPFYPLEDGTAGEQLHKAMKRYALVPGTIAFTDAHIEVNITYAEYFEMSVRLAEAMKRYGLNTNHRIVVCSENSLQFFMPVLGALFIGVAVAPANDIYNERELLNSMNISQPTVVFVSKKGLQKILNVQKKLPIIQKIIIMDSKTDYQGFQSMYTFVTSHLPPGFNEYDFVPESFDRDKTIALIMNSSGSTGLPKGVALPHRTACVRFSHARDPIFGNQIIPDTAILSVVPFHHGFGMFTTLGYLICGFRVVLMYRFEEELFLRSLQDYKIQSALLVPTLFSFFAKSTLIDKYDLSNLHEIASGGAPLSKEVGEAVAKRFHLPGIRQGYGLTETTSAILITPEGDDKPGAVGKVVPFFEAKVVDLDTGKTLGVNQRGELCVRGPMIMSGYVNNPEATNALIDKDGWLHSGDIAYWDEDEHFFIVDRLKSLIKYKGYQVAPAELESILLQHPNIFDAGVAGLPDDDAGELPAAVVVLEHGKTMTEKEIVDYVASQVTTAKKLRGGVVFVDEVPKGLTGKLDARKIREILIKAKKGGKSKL
S16 F2sN tox cnf: S16 Schwann cell cytotoxicity, confirmatory. Potency, µM (titrated, usually from 57.5 µM), inactives show at the highest dose activity change, negative = viability loss, hits mostly cytotoxic. 690 compounds, 7% hits. S16 Schwann cells viability, CellTiter-Glo ATP luminescence, 24 h. shares compounds with PMP22 txn prim; note: potency is the fitted concentration of half-maximal effect; % is set by controls: 0 for no effect and ±100 for the full control effect
PMP22 txn cnf: confirmation of modulators of PMP22 gene transcription in S16 cells; shares compounds with PMP22 txn prim; S16 Schwann cells Pmp22-F2sN, dual luciferase, 24 h; Potency, µM (series often up to 57.5 µM), inactives show top-dose activity change, negative = inhibition, most hits filed as inhibitors; 690 compounds, 22% hits; AID 1508646; active = clear falling dose curves in both reporters; inconclusive = both reporters move, but less clearly or upward; inactive = either reporter flat; the % is the FLuc reporter signal; note: potency is the fitted concentration of half-maximal effect
PMP22 prot conf: confirmation of modulators of rat PMP22 protein expression; shares compounds with PMP22 txn prim; S16 Schwann cells Pmp22-HiBiT, luminescence, 48 h; Potency, µM (series often up to 27.9 µM), inactives show top-dose activity change, negative = inhibition, usual class: inhibitors; 95 tested, under 10 active; AID 1508647
Target sequence (P25094 whole entry, looked up): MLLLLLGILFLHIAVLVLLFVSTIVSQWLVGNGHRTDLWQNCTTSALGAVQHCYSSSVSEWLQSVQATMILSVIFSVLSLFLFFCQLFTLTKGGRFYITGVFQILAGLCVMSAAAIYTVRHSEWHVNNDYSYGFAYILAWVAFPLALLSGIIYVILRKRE
* = called active by the depositor; ? = inconclusive; . = not tested or not shown. Most compounds without a hit are left out; they make up all but 3.6% or so of the library. Unless noted, calls come from the whole dose curve; as a rule, active = well fitted curve in the direction sought with a large enough effect; inconclusive = small, poorly fitted or top-dose-only effect, or another doubt; inactive = no such curve, though single readings can be large; an effect the other way counts as inactive or inconclusive.

SMILES	HTT prom inh	HTT-AS promoter	S16 F2sN tox	mTORC1 inh	PMP22 txn prim	NLuc sat counter	NLuc Km ctr	FLuc ctr PMP22	S16 F2sN tox cnf	PMP22 txn cnf	others
CCCNC(=O)c1ccc2c(c1)N=C(C)c1c(C)ccc(C)c1S2	?	-54%	3%	?	0.39µM*	-6%	?	0%	16%	?
CCC1=Nc2cc(C(=O)NCCc3ccc(OC)c(OC)c3)ccc2Sc2ccccc21	?	-38%	0%	1%	?	.	.	.	.	.
COc1ccc(S(=O)(=O)N2CCC(c3nnc(-c4ccccc4C)o3)CC2)c(OC)c1	?	-31%	5%	-24%	?	.	.	.	.	.
CCOC(=O)c1cc2c(=O)n3ccccc3nc2n(C(C)C)c1=NC(=O)c1c(-c2c(F)cccc2Cl)noc1C	-24%	-38%	?	-1%	11µM*	?	-16%	3%	18%	?
Cc1ccc(Cn2c(C)c3cnn(CC(=O)N4CCN(c5cc(C)ccc5C)CC4)c(=O)c3c2C)cc1	?	-51%	-16%	-5%	12µM*	-6%	15%	8%	-13%	-15%
NS(=O)(=O)c1cc2c(cc1Cl)CN(C1CCCCC1)C2=O	9%	8%	.	.	.	.	.	.	.	.
CSc1nc2c(sc3ccccc32)c(=O)n1Cc1ccc(C)cc1	-3%	-2%	-12%	-1%	?	.	.	.	.	.
COc1ccc2nc(NC(=O)c3nc(S(=O)(=O)Cc4ccc(C)cc4)ncc3Cl)sc2c1	-2%	-36%	28µM*	?	7.3µM*	-5%	4%	3%	17%	29%
COc1ccc(C(C)=O)cc1CSc1nc(NCc2ccccc2)c2ccccc2n1	?	-37%	-8%	-8%	?	.	.	.	.	.
O=C(O)CCc1nc2ccccc2[nH]1	4%	-10%	.	.	.	.	.	.	.	.
COc1ccc(-c2cc(C(F)(F)F)nc(S(C)(=O)=O)n2)cc1	?	-94%	?	15µM*	20µM*	-16%	14µM*	-9%	?	16µM*	PMP22 prot conf=4%
O=C(NCc1ccccc1)c1cccc(Nc2nc3ccccc3n3nnnc23)c1	19%	-3%	?	-3%	13µM*	-1%	2%	7%	22µM*	14µM*
CCc1ccc(S(=O)(=O)c2nnn3c2nc(N(CC)Cc2ccccc2)c2cc(Cl)ccc23)cc1	5%	9%	-11%	-3%	6.7µM*	-1%	2%	4%	5%	-14%
COc1cc(OC)c(OC)cc1CN1CCc2nc(N3CCN(c4ccccc4F)CC3)ncc2C1	?	-44%	-10%	0%	?	-9%	3%	-2%	-1%	?
CCC(C(=O)NCCc1ccc(SC)cc1)n1nc(C)c2sc3ccccc3c2c1=O (stereo not drawn)	-19%	-25%	5%	2%	-14%	.	.	.	.	.
O=C(NC[C@H](O)CO)c1ccncc1Nc1ccc(I)cc1F	-15%	-16%	.	.	.	.	.	.	.	.
CC(C)c1nnc(NC(=O)c2nc(S(=O)(=O)Cc3ccccc3)ncc2Cl)s1	?	-94%	?	?	?	.	.	.	.	.
CCc1cccc(C)c1NC(=O)c1nc2ccccc2nc1N1CCCCC1	-16%	-3%	0%	-8%	?	-5%	?	2%	9%	-27%
CN(C)S(=O)(=O)c1ccc2c(c1)C(=Cc1cc3c([nH]1)CCCC3)C(=O)N2	?	-37%	.	.	.	.	.	.	.	.
O=C(NCCC1=CCCCC1)c1ccc2c(c1)N(Cc1ccc(Cl)cc1)C(=O)c1ccccc1S2=O (stereo not drawn)	-18%	-30%	0%	-9%	?	.	.	.	.	.
COc1ccc(Br)c2c1-c1nc(NC(=O)c3cccc(C)c3)sc1C2	-7%	-18%	-3%	-3%	11µM*	?	-19%	-13%	3%	?	PMP22 prot conf=33%
Cc1onc(-c2c(Cl)cccc2Cl)c1C(=O)Cl	9%	-5%	.	.	.	.	.	.	.	.
CC(=O)OCC#CCSc1nnc(-c2cccc(Br)c2)o1	-2%	7%	10%	3%	9.2µM*	?	?	-12%	?	?
Cc1cc(C)c(NC(=O)Cn2c(=O)n(Cc3ccco3)c(=O)c3ccc(C(=O)NC4CCCC4)cc32)c(C)c1	-8%	-7%	14%	-7%	5µM*	-13%	8%	-17%	22µM*	12µM*	PMP22 prot conf=17%
Nc1ncn([C@@H]2O[C@H](CO)[C@@H](O)[C@@H]2O)c(=O)n1	?	-28%	.	.	.	.	.	.	.	.
COc1ccccc1Nc1nn2c(=O)c3ccc(C(=O)Nc4ccc(F)cc4)cc3nc2s1	-2%	-5%	21%	-19%	3µM*	-3%	4%	-17%	14µM*	5.8µM*	PMP22 prot conf=?
Cc1ccc(NC(=O)c2ccc3c(=O)n4nc(Nc5ccccc5C)sc4nc3c2)cc1C	-2%	-5%	11%	-1%	9.5µM*	-10%	?	-4%	27µM*	13µM*
CCOc1ccc(-c2c(C)nn3c(C)c(C(=O)NCC(C)c4ccccc4)cnc23)cc1OCC (stereo not drawn)	?	-30%	4%	-16%	17µM*	?	?	-3%	-16%	?
